Compounds with a hit are over-represented: about 6.2% of the library has one in this group of screens.
H9c2 protect: myocardial damage modulation in H9c2 cells | H9c2 cardiomyocytes, H2O2 injury protection, ATPLite, 2 h | protection from H2O2 cell death, % at 20 µM | actives 0.63% (n = 360,000);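 active = compounds giving at least 50% protection of heart cells from peroxide-induced death in the single-dose screen, raw or plate-pattern-corrected value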
NTR1 ag: NTR1 (human) agonism; P30989; NTR1-U2OS beta-arrestin-GFP spot imaging, agonist mode; activation, % at 20 µM; actives 0.17% (n = 330,000); AID 493036;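 active = activation at or above 40% of the spot to cytoplasm intensity ratio, with at least 20 cells analyzed; inconclusive = wells under 20 cells, flagged as cytotoxic or low count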
Target sequence (P30989 whole entry, looked up): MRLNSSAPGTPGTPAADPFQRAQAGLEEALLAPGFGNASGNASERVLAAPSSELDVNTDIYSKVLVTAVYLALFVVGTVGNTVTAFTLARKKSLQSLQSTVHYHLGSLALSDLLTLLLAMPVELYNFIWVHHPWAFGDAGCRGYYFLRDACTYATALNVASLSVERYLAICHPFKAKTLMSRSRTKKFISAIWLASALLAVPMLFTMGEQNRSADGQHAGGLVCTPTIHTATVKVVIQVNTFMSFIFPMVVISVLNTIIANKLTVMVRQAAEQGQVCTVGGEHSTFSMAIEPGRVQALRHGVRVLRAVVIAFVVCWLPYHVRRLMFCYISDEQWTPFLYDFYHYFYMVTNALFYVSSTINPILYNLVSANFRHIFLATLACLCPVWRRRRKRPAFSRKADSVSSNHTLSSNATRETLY
SUMO Mot1 rescue: blocks SUMOylation pathway, rescuing yeast Mot1-301 growth. S. cerevisiae Mot1-301 growth rescue, ATP luminescence, 38.5C; percent above DMSO median, 100 means doubled. growth rescue, % at 18.8 µM. actives 1% (n = 320,000);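 active = every valid replicate shows activation above 250% relative to neutral control wells; inactive = the rest, any valid replicate at or below 250%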
AI-2 QS mod: Vibrio harveyi AI-2 quorum sensing modulation; Vibrio harveyi JMH597 AI-2 luminescence/OD600 ratio, 9 h; stronger effect = lower value; strain lacks LuxN and CqsS sensors; 0 = neutral-control median; actives 0.4% (n = 300,000); activity change, % at 7.5 µM; in the data active = activity change below about -75%, passing the limit was not always enough; inconclusive = no clear call, values can overlap the other calls;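 also: luminescence divided by OD600 gain over 9 h not by final OD600 alone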
NR3A LBD binder: modulators (binders) of human NR3A ligand-binding domain; NR3A LBD differential scanning fluorimetry, Tm shift; 0% = protein alone, 100% = glycine-bound protein; Tm shift relative to glycine control, % at 25 µM; actives 2.5% (n = 340,000); AID 1259313;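 active = melting temperature shift of at least 10% of the positive control shift, at one fixed dose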
AHR activator: activates the human aryl hydrocarbon receptor. activation, % at 5 µM. P35869. AHR-responsive luciferase reporter cells, luminescence. actives 2.5% (n = 320,000). AID 2796; in the data active = activation above about 47%
Mot1 SUMO dose: yeast SUMO pathway inhibition in dose response; shares compounds with SUMO Mot1 rescue; S. cerevisiae Mot1-301 galactose growth, ATP luminescence, 24 h; -100 = growth of slx-deleted rescue strain; growth activity, percent, % at 42 µM; 2,300 tested, under 10 active;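 active = Signal drops as the depositor expects, and the fitted half-maximal dose is no more than ten times the top valid tested dose; inconclusive = Poor fit, or a flat curve whose signal drops by 30% to 70%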;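 also: more negative values mean stronger growth rescue toward the control strain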
Large screens that a line does not name were inactive (follow-up assays come after a bar, where shown).

O=c1cc(C(F)(F)F)c2sc(N3CCCCC3)nc2[nH]1	SUMO Mot1 rescue 429.3 | Mot1 SUMO dose inactive
Cc1cc(C)n(-c2nc3ccccc3nc2N2CCN(C(=O)c3ccccc3)CC2)n1	SUMO Mot1 rescue 497 | Mot1 SUMO dose inactive
Cn1c(=O)c(=O)n(C)c2cc(N3CCCCC3)c(NS(=O)(=O)c3ccc([N+](=O)[O-])cc3)cc21	none
CCCCN(C=O)c1c(CC)nc2c(OCc3ccc(C(F)(F)F)cc3)cccn12	none (no result: NTR1 ag, SUMO Mot1 rescue, AI-2 QS mod, NR3A LBD binder, AHR activator)
O=C(c1ccc2nsnc2c1)N1CCN(c2ccc([N+](=O)[O-])cc2)CC1	none
CCS(=O)(=O)N1CCCC(C(=O)NCc2cccnc2)C1 (centres undefined)	SUMO Mot1 rescue 361.6 | Mot1 SUMO dose inactive
O=C(CCCNC(=O)/C(=C/c1ccccc1F)NC(=O)c1ccccc1)OCc1ccccc1	SUMO Mot1 rescue 496 | Mot1 SUMO dose inactive
CCC(=O)Nc1ccc(Br)c(Cl)c1	SUMO Mot1 rescue 703 | Mot1 SUMO dose inactive
CC(CN1CCCCC1)NC(=O)c1cccs1 (centres undefined)	none
CCOc1ccc(S(=O)(=O)NCCC(=O)OCC(=O)NC(=O)c2cccn2C)cc1	none (no result: AI-2 QS mod)
COc1ccc2nc(SCC(=O)N(C)CC(=O)Nc3ccc(F)cc3)[nH]c2c1	SUMO Mot1 rescue 558 (no result: AI-2 QS mod) | Mot1 SUMO dose inactive
Cc1cc(NC(=O)c2cccnc2Cl)ccc1NC(=O)c1cc2ccccc2o1	none
COc1cc(OC)cc(OC(=O)c2ccc3c(=O)n4c(nc3c2)CCC4)c1	SUMO Mot1 rescue 359 | Mot1 SUMO dose inactive
CC(C)(CNC(=O)c1cccs1)CNC(=O)c1cccs1	SUMO Mot1 rescue 666.7 | Mot1 SUMO dose inactive
O=C(CSc1nc2ccccc2o1)Nc1nc2ccccc2s1	none
CC(=O)Oc1ccc(/C=N/NC(=S)Nc2ccccc2)cc1	none
Cc1ccc2c(c1)NC(=O)[C@@]1(C)[C@@H](c3ccccc3)[C@H]3COc4ccccc4[C@@H]3N1C2=O	none (no result: AI-2 QS mod)
C/C(=N\NC(=O)c1cccc(N/N=C(\C)c2ccc([N+](=O)[O-])cc2)c1)c1ccc([N+](=O)[O-])cc1	SUMO Mot1 rescue 540.4 | Mot1 SUMO dose inactive
O=C(Cn1cnc([N+](=O)[O-])n1)NCc1ccccc1	none
O=C(CC(c1ccccc1)c1ccccc1)NCCOCc1ccccc1	SUMO Mot1 rescue 403.2 | Mot1 SUMO dose inactive
CCCCNS(=O)(=O)c1ccc(OC)cc1	SUMO Mot1 rescue 495 | Mot1 SUMO dose inactive
COc1ccc(-c2cc(=Nc3c(C)n(C)n(-c4ccccc4)c3=O)c3ccccc3o2)cc1	none
CCN(CC)CCNC(=O)c1ccc(NC(=O)/C=C/c2ccc3ccccc3n2)cc1	none (no result: AHR activator)
O=C(Nc1nc2ccc(F)cc2s1)Oc1ccccc1	none
O=C(NCc1ccccc1F)c1ccc2c(c1)OCO2	none
CC(=O)c1cccc(OC(=O)c2cc(S(=O)(=O)N3CCOCC3)ccc2N2CCCC2)c1	none (no result: AI-2 QS mod)
C/C(=N\NC(=O)Cc1csc(N2CCOCC2)n1)c1ccccc1	SUMO Mot1 rescue 476 | Mot1 SUMO dose inactive
COc1cc(NC(=O)c2ccccc2F)c(OC)cc1NC(=O)CN1CCCCC1	SUMO Mot1 rescue 552.2 | Mot1 SUMO dose inactive
Cc1ccc(NC(=O)N[C@H](C(=O)O)C(C)C)c(C)c1	SUMO Mot1 rescue 830.2 | Mot1 SUMO dose inactive
COc1ccccc1CN1CC(C(=O)N2CCC(C(=O)c3ccccc3)CC2)CCC1=O (centres undefined)	none
CCC(Sc1nc2n[nH]c(C)c2c(=N)n1-c1ccc(C)c(Cl)c1)C(=O)N1CCOCC1 (centres undefined)	none
N#CCCN(C(=O)COC(=O)c1cccc(S(=O)(=O)Nc2ccc([N+](=O)[O-])cc2)c1)c1ccccc1	none
CCCCCCC(=O)Oc1cccc(C2=CC(=O)CC(C)(C)C2=O)c1	none (no result: NTR1 ag, SUMO Mot1 rescue, AI-2 QS mod, NR3A LBD binder, AHR activator)
CCCOc1ccccc1C1NC(=O)NC(C)=C1C(=O)OCCOCC (centres undefined)	SUMO Mot1 rescue 565 | Mot1 SUMO dose inactive
CCOC(=O)/C(C#N)=C\c1ccc(CC)s1	SUMO Mot1 rescue active | Mot1 SUMO dose inactive
COc1cccc(CN(C)C(=O)C2CC(=O)N(c3ccc4c(c3)OCCO4)C2)c1 (centres undefined)	none
CC(=O)Nc1ccc(NC(=O)C(c2ccccc2)c2ccccc2)cc1	none
O=C(COc1cccnc1[N+](=O)[O-])Nc1ccc2c(c1)CCC2	SUMO Mot1 rescue 811 | Mot1 SUMO dose inactive
Cc1ccc(NC(=O)CCc2nnc3ccc(N4CCC5(CC4)OCCO5)nn23)cc1F	none
COc1ccc2cc(C#N)c(Nc3cccc(F)c3)nc2c1	SUMO Mot1 rescue 572.1 | Mot1 SUMO dose inactive
O=C(C[n+]1cn(C(F)F)c2ccccc21)c1ccc(Br)cc1	none
CCc1ccc(C(=O)NNc2ccc(S(N)(=O)=O)cc2)cc1	none
N/C(=N\OC(=O)CCC1CCCC1)c1ccc([N+](=O)[O-])cc1	SUMO Mot1 rescue 597 | Mot1 SUMO dose inactive
Cc1cc(F)ccc1S(=O)(=O)NCC1CC2CCC1C2 (centres undefined)	none
CCOc1ccc(C)cc1S(=O)(=O)n1nc(C)cc1C	SUMO Mot1 rescue 477 | Mot1 SUMO dose inactive
CCCC1(C(=O)OCC)NC(c2ccc(O)cc2)C2C(=O)N(c3ccc4c(c3)OCCO4)C(=O)C21 (centres undefined)	none
O=c1nc2n(CCO)c3ccccc3cc-2c(=O)[nH]1	none (no result: NTR1 ag, SUMO Mot1 rescue, AI-2 QS mod, AHR activator)
CCN(C(=O)Cn1nc(C)c([N+](=O)[O-])c1C)c1c(N)n(Cc2ccccc2)c(=O)[nH]c1=O	SUMO Mot1 rescue 375.6 | Mot1 SUMO dose inactive
COc1ccccc1NC(=O)COC(=O)CC(C)(C)CC1=NS(=O)(=O)c2ccccc2N1	SUMO Mot1 rescue 396 | Mot1 SUMO dose inactive
O=S(=O)(NCc1cccc(C(F)(F)F)c1)NCc1ccccc1F	SUMO Mot1 rescue active | Mot1 SUMO dose inactive
O=C1c2ccccc2C(=O)N1CCCCSc1nc2ccccc2c(=O)n1CCCN1CCOCC1	H9c2 protect 58.6, SUMO Mot1 rescue active | Mot1 SUMO dose inactive
CCCCCCn1c(SCC(=O)NC2CCS(=O)(=O)C2)nc2ccccc2c1=O (centres undefined)	none (no result: NTR1 ag, SUMO Mot1 rescue, AI-2 QS mod, NR3A LBD binder, AHR activator)
COc1ccc(C(=O)CC(=O)c2ccccc2O)cc1	none
Cn1cc(Br)c(C(=O)Nc2nccs2)n1	SUMO Mot1 rescue 625.6 | Mot1 SUMO dose inactive
COc1ccc(C(=O)N2CCCCC2c2cc(C(=O)NCc3ccccc3)no2)cc1 (centres undefined)	none (no result: NTR1 ag, SUMO Mot1 rescue, AI-2 QS mod, NR3A LBD binder, AHR activator)
Cc1ccccc1-c1nc2sc3c(c2c(=O)n1N)CCCC3	none
CCN1C(=NCCCCO)N[C@@H](c2cccc(C(F)(F)F)c2)C(C(=O)OC)=C1C	SUMO Mot1 rescue 657.6 | Mot1 SUMO dose inactive
COc1cc(SC)ccc1C(=O)Nc1cc(C)c(OCC(=O)N2CCOCC2)c(C)c1	SUMO Mot1 rescue 562.0 | Mot1 SUMO dose inactive
